# Screen size: about 280,000 compounds; about 2,600 (0.93%) were called active. Inconclusive results (about 8%) are left out. The call rests on the fitted dose curve; in most records, active means well fitted curve in the direction sought with a large enough effect; inconclusive means small, poorly fitted or top-dose-only effect; inactive means flat fitted curve, though single readings scatter. Shown is part of a subset that was picked to be rich in actives.
# Experiment: Counterscreen qHTS for Inhibitors of Tau Fibril Formation, Fluorescence Polarization; further: nearly all actives have a fitted effect of over 55% in size
# Conditions: tau K18 P301L Alexa594 fluorescence, heparin fibrillization; series mostly up to 57.7 µM; activity change, negative = decrease: at the top concentration
# Outline: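 Human tau K18 P301L (15 uM unlabeled, 0.24 uM Alexa 594-labeled) in 100 mM sodium acetate pH 7 with 20 uM heparin, 6 hr at 37 C. ThT 30 uM added, 1 hr ambient; Alexa 594 FP and total fluorescence read at 555/632 nm.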
# On the % scale 0 is the no-effect control and ±100 the full control effect; potency means the concentration at half of the fitted maximal effect; tags describe the fitted curve by direction and shape or compound fluorescence and quenching.
Structure (SMILES),"activity change, negative = decrease",Potency
CCOC(=O)c1c(S(=O)(=O)NCC(=O)Nc2ccc(Cl)c(C(F)(F)F)c2)c(C)n(C)c1C,-29.9% (inactive),
O=C(Nc1ccc2oc(-c3ccc4ccccc4c3)nc2c1)c1cccs1,-27.6% (inactive),
CCCNC(=O)CCn1nc(-c2ccccc2)c2ccccc2c1=O,-6.14% (inactive),
COc1cccc(NC(=S)NCc2ccco2)c1,1.26% (inactive),
CCc1ccccc1NC(=O)N1CCN(C(=O)c2nsc3ccccc23)CC1,-5.01% (inactive),
CC(C)(C)c1ccc(C(=O)NCC(c2ccc(Cl)cc2)N2CCOCC2)cc1 (stereo not given),-15% (inactive),
COc1ccc(C(=O)Nc2ccc3nc(N4CCCCC4)cc(C)c3c2)cc1OC,,10 µM [quencher] (active)
Cc1cc(C)cc(NC(c2nnc(-c3cccc(F)c3)o2)c2ccc(F)cc2Cl)c1 (stereo not given),-16.8% (inactive),
CCOC(=O)CN1C(C(=O)c2ccccc2)=C(OC(=O)C(C)(C)C)c2ccccc2S1(=O)=O,-7.8% (inactive),
O=C(CSCc1cnn(-c2ccccc2)c1-n1cccc1)NCc1ccccc1Br,-5.24% (inactive),
CCN(CC)C(=O)CSc1nc2cc3c(cc2c(=O)n1CCCC(=O)NCc1ccc2c(c1)OCO2)OCO3,0.813% (inactive),
COc1ccccc1-c1c(C)nn2c(C)c(C(C)=O)cnc12,3.82% (inactive),
NS(=O)(=O)c1ccc(CCNC(=O)Nc2ccc(Cl)cc2)cc1,15.1% (inactive),
CCOc1ccc(-c2n[nH]c(C)c2-c2ccccn2)c(O)c1,-5.41% (inactive),
CNC(=O)c1ccc2nc(NC(C)=O)sc2c1,-4.01% (inactive),
Cc1ccc2[nH]cc(CCCN3C(=O)c4ccccc4C3=O)c2c1,,25.1 µM [quencher] (active)
N#C/C(=C/c1ccc(N2CCCCC2)o1)C(=O)NCCc1c[nH]c2ccccc12,,15.8 µM [quencher] (active)
CC(=O)Nc1nc(C)c(-c2csc(Nc3ccc(S(N)(=O)=O)cc3)n2)s1,-27.7% (inactive),
Oc1ccc2ccccc2c1N=Nc1nccs1,,12.6 µM [quencher] (active)
CCOC(=O)c1[nH]c(C)c(CCC(=O)N2CCN(c3ccccc3)CC2)c1C,0.33% (inactive),

# Source: PubChem BioAssay AID1463 (National Center for Advancing Translational Sciences (NCATS), 2008)
